# Source: PubChem
# This is a sample that favours compounds with a hit; in the whole collection about 21% have one here.
# IL1B secr inh – qHTS for Inhibitors of Inflammasome Signaling: IL-1-beta AlphaLISA Primary Screen; 360,000 tested, 4.7% active; THP-1 LPS/ATP IL-1B secretion, AlphaLISA, 16 h; hits give low values; activity change, % at 57.5 µM; AID 743279, 2014; in the data active = activity change below about -50%; inconclusive = mostly about -30% to -49%
#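 THP-1 cells pretreated 1 hr with compounds (up to 57.5 uM final), then stimulated with LPS (250 ng/mL final) plus ATP (1.25 mM final); secreted IL-1B measured by AlphaLISA after 16 hr, decreased signal indicating inhibition.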
# Gal4-VP16 FLuc – VP16 counterscreen qHTS for inhibitors of ROR gamma transcriptional activity; Drosophila S2 Gal4-VP16 UAS-luciferase, luminescence, 20 h; Potency, µM (titrated, usually from 53.6 µM), for the others: at the highest dose activity, negative = inhibition, hits mostly inhibitors; AID 2546, 2010; 310,000 tested, 3.5% active;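 also: Gal4-VP16 expression switched on by copper sulfate through the metallothionein promoter; potency is read from the fitted curve at half-maximal effect; nearly all actives have a fitted effect of over 50% in size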
# RORgamma inh – qHTS for inhibitors of ROR gamma transcriptional activity. Nuclear receptor ROR-gamma (Mus musculus), P51450. Drosophila S2 Gal4-RORgamma UAS-luciferase reporter, 20 h. Potency, µM (doses to about 53.6 µM), for inactives: at the highest dose activity change, negative = inhibition, usual class: inhibitors. 310,000 tested, 5.4% active; also: potency is read from the fitted curve at half-maximal effect; nearly all actives have a fitted effect of over 60% in size
# Target sequence (P51450 whole entry, looked up, the tested form may be a part): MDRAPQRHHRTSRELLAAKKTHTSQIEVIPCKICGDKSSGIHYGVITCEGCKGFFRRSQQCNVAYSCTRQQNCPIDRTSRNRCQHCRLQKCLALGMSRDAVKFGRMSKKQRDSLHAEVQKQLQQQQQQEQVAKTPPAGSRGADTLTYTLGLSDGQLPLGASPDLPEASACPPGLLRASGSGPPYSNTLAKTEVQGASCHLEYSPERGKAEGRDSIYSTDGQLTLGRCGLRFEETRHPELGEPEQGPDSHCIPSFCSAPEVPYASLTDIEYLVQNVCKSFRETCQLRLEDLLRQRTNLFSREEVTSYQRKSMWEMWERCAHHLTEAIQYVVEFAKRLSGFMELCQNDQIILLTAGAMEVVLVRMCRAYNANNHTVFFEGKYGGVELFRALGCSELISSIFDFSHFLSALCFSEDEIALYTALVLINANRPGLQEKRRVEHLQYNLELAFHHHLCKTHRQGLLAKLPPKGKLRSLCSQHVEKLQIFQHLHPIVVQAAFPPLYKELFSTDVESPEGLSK
#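 ROR gamma transcriptional activity was tracked as Gal4-UAS luciferase output in stably transfected Drosophila Schneider cells, with compound added 1 hr before 700 uM copper sulfate induction and a 20 hr ambient-temperature incubation.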
# TDP1 cell noCPT – qHTS for Inhibitors of human tyrosyl-DNA phosphodiesterase 1 (TDP1): qHTS in cells in absence of CPT | Potency, µM (series often up to 46.2 µM), for the others: at the highest dose activity change, negative = growth inhibition, hits mostly inhibitors | 420,000 tested, 15% active | AID 686978, 2013 | DT40 Tdp1-/- hTDP1 cells, no CPT, ATP luminescence, 48 h; also: potency is read from the fitted curve at half-maximal effect; nearly all actives have a fitted effect of over 55% in size
#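 Chicken DT40 Tdp1-/- cells stably complemented with human TDP1 were seeded at 400 cells/well with DMSO in place of 20 nM camptothecin. After compound pinning, cells grew at least 48 hr at 37 °C; viability read by CellTiter-Glo luminescence.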
# ELG1 repair inh – qHTS screen for small molecules that inhibit ELG1-dependent DNA repair in human embryonic kidney (HEK293T) cells expressing luciferase-tagged ELG1; HEK293T ELG1-luciferase reporter, luminescence, 16 h; DNA damage induced by 5-fluorouridine; Potency, µM (series often up to 46.1 µM), without a hit: top-dose activity change, negative = inhibition, usual class: inhibitors; 330,000 tested, 2.3% active; AID 504467, 2011; also: potency is read from the fitted curve at half-maximal effect; nearly all actives have a fitted effect of over 55% in size
#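 Overnight (16 hr) co-exposure of 2,000 cells/well to 5-fluorouridine and compound at 37 °C preceded detection. Luciferase was quantified via ONE-Glo luminescence; loss of signal denotes inhibition.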
# DT40 TDP1 CPT – qHTS for Inhibitors of human tyrosyl-DNA phosphodiesterase 1 (TDP1): qHTS in cells in presence of CPT; Potency, µM (titrated, usually from 46.2 µM), for the others: at the highest dose activity change, negative = growth inhibition, hits mostly inhibitors; chicken DT40 Tdp1-/-;hTDP1 cells + 20 nM CPT, ATP luminescence, 48 h; 420,000 tested, 12% active; also: potency is read from the fitted curve at half-maximal effect; nearly all actives have a fitted effect of over 55% in size
#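 Chicken DT40 Tdp1-/- cells stably complemented with human TDP1 were seeded at 400 cells/well in medium containing 20 nM camptothecin, exposed to pin-transferred compounds, and grown at 37 °C for at least 48 hr. Viability was read as ATP luminescence.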
# Numbers without * were called inactive; u = inconclusive; x = no result given; [ ] = another dose, or the depositor's remark. Unless noted, calls follow the shape of the dose curve; as a rule, active = well fitted curve in the direction sought with a large enough effect; inconclusive = small, poorly fitted or top-dose-only effect, or another doubt; inactive = no such curve, though single readings can be large; an effect the other way counts as inactive or inconclusive. % is scaled to controls: 0 for no effect and ±100 for the full control effect.
SMILES,IL1B secr inh,Gal4-VP16 FLuc,RORgamma inh,TDP1 cell noCPT,ELG1 repair inh,DT40 TDP1 CPT
CCOC(=O)c1c(-c2ccccc2)oc2ccc(N(C(C)=O)S(=O)(=O)c3ccc(CC)cc3)cc12,x,x,x,5.8µM*,x,16µM*
Cc1ccc(C)c(NC(=O)Cn2c(SCC(=O)NCc3ccccc3)nc3ccccc32)c1,x,x,x,-19%,x,u
Cc1ccc(NC(=O)COc2ccc3oc4c(c3c2)CCCC4)nc1,-1,-5%,-11%,8.2µM*,12%,u
Cc1ccc(C(=O)Nc2nc(C(N)C(C)C)cs2)cc1 (stereo not given),u,x,x,16µM*,x,u
O=C(Nc1ccc2c(c1)OCCO2)C1c2ccccc2OCC(=O)N1Cc1ccco1 (stereo not given),0,x,x,-23%,x,-13%
CCc1cccc(C)c1NC(=O)CCS(=O)(=O)c1ccc2c(c1)oc(=O)n2C,x,x,x,15µM*,x,u
O=c1[nH]cnc2c1c(-c1ccccc1)cn2-c1ccccc1,-12,-5%,-15%,u,9%,u
O=c1c2ccccc2nc(/C=C/c2ccc(Cl)cc2)n1CCO,-74*,1%,u,u,-13%,21µM*
COc1ccccc1NC(=O)COC(=O)/C=C/c1cccs1,0,x,x,-22%,5%,u
Cc1cccc(CSc2cn(CC(=O)N3CCCCC3)c3ccccc23)c1,x,x,x,21µM*,x,u
COc1cc2cnc(-c3ccccc3)c(-c3ccc(C#N)cc3)c2cc1OC,-22,x,x,16µM*,23µM*,u
COc1ccc(N2CCN(S(=O)(=O)c3ccc4c(c3)CCCN4C(C)=O)CC2)cc1,x,x,x,u,x,16µM*
COc1ccc(C2C(C(=O)Nc3cccnc3)=C(C)Nc3nc(SCc4ccccc4)nn32)cc1 (stereo not given),x,x,x,-5%,x,-24%
COc1ccc2nc(Nc3ccccc3)sc2c1,-67*,-11%,u,u,u,-1%
CCc1nnc2c3ccccc3nc(N3CCN(c4cc(C)ccc4C)CC3)n12,x,x,x,1.3µM*,x,u
Nc1nc2n(n1)C(=O)CC(c1ccccc1[N+](=O)[O-])N2 (stereo not given),-9,5%,-2%,-4%,8%,1%
O=c1c2[nH]c3ccc(F)cc3c2ncn1CCN1CCN(Cc2ccccc2)CC1,5,2%,-3%,-15%,15%,8%
O=C(OCc1ccccc1)N1CCC2CC1c1ccc(N3CCNCC3)cc12 (stereo not given),-15,x,x,7.3µM*,x,9.2µM*
CCOC(=O)C(C)N1C(=O)S/C(=C/c2cc(C)n(-c3ccccn3)c2C)C1=O (stereo not given),-28,u,u,16µM*,u,u
COC(=O)C1=C(C(=O)OC)[C@]2([C@H]3C/C=C\CN[C@@H](Cc4ccccc4)C(=O)N3Cc3ccccc3)C=C[C@H]1O2,x,x,x,10µM*,x,u
CC(C)[C@H]1COCCS(=O)(=O)N1Cc1ccccc1-c1ccc(F)cc1,13,x,x,-46%,2%,u
COc1cc(NC(=O)Cn2nc(Cc3cccnc3)c3ccccc3c2=O)cc(OC)c1OC,6,5%,u,3%,u,0%
O=C(Nc1ccc(N2CCCCC2)cc1)c1ccc(F)cc1F,-20,-23%,-41%,-10%,u,-22%
CCC1=Nc2cc(C(=O)NCc3ccc(C)cc3)ccc2Sc2ccc(C)cc21,x,x,x,8.2µM*,x,7.3µM*
COc1cccc(CN2CCc3nnc(CCc4ccccc4)n3CC2)c1OC,x,x,x,-9%,x,0%[9.04 µM]
SMILES,IL1B secr inh,Gal4-VP16 FLuc,RORgamma inh,TDP1 cell noCPT,ELG1 repair inh,DT40 TDP1 CPT
O=C(O)c1ccc(N2C(=O)c3[nH]nc(-c4ccccc4)c3C2c2cccc(F)c2)cc1 (stereo not given),x,x,x,-5%,x,-12%
COc1ccc(N2CCN(C(=O)CCS(=O)(=O)c3ccc(C)cc3)CC2)cc1,-2,x,x,-29%,-14%,u
COc1ccc(Br)cc1CNC(=O)C(C)n1nc(C)n2c(cc3occc32)c1=O (stereo not given),x,x,x,u,x,-4%
COc1ccc(CN(C(=O)c2ccco2)c2ccc(C)cc2)cc1OC,2,-2%,14%[10 µM],u,-25%,u
CC(=O)/C(C#N)=C1\NC(=O)C(Cc2cc(Cl)ccc2Cl)S1 (stereo not given),0,-8%,27%,3.3µM*,0%,u
Cc1ccc(S(=O)(=O)c2nnn3c2nc(N2CCC(C)CC2)c2cc(Cl)ccc23)cc1C,x,x,x,21µM*,x,u
O=C(NCc1ccccc1)C1c2ccccc2OCC(=O)N1CCc1c[nH]c2ccccc12 (stereo not given),4,x,x,u,x,-28%
CCOc1ccc(NC(=O)N2CCN(Cc3cc(=O)n4nc(-c5ccc(OC)cc5)sc4n3)CC2)cc1,x,x,x,-20%,x,-2%
O=C(N/N=C/c1ccncc1)c1ccccc1OCc1ccc(Br)cc1,-9,3%,-13%,u,7.3µM*,u
CCn1c(=NC(=O)CN2C(=O)CCC2=O)sc2c(OC)ccc(OC)c21,-20,0%,-9%,u,-8%,u
CC(=O)N1c2ccccc2Sc2ccc3ccccc3c21,-19,x,x,u,x,u
O=C(COc1ccc(F)cc1)N(c1ccccn1)C1CCCCC1,-9,2%,20%,u,10%,u
O=C(Nc1ccc(C(F)(F)F)cc1)c1cnc(N2CCN(c3ccccn3)CC2)c2ccccc12,39,-11%,-7%,u,5.2µM*,21µM*
Cc1ccc(NCCC(=O)c2cccs2)cc1C,-22,-6%,u,5.8µM*,u,4.6µM*
CC(=O)N(CCC(c1ccccc1)c1ccco1)Cc1cccs1 (stereo not given),-20,-9%,6%,u,-2%,15µM*
COCCn1c(SCC(=O)NNC(=O)c2ccccc2)nc2ccccc21,6,x,x,-20%,15%,-9%
C=CCCCCCCCCc1nc(=S)[nH][nH]1,22,-3%,13µM*,u,-7%,u
